# Measured values from PubChem BioAssay AID1851 (National Center for Advancing Translational Sciences (NCATS), 2009).
# Where “and” joins values, the source holds several entries; their conditions need not be identical. Identical values can stand only once. The campaign covered roughly 16,000 compounds. About 5,100 (32%) were called active. Roughly 25% stayed inconclusive and do not appear here. Calls come from the whole dose curve; as a rule, active = well fitted curve in the direction sought with a large enough effect; inconclusive = small, poorly fitted or top-dose-only effect, or effect the other way; inactive = no such curve, though single readings can be large or run the other way. The list shows a part of the results.
# Target: Cytochrome P450 3A4 (Homo sapiens) (UniProt P08684)
# Experiment: Cytochrome panel assay with activity outcomes
# Settings: recombinant CYP, pro-luciferin dealkylation, luminescence, p450-cyp3a4; series mostly up to 57.1 µM; activity, negative = inhibition: at the top concentration
# % is set by controls: 0 for no effect and ±100 for the full control effect.
# Sequence of Cytochrome P450 3A4 (Homo sapiens) (P08684 whole entry, looked up): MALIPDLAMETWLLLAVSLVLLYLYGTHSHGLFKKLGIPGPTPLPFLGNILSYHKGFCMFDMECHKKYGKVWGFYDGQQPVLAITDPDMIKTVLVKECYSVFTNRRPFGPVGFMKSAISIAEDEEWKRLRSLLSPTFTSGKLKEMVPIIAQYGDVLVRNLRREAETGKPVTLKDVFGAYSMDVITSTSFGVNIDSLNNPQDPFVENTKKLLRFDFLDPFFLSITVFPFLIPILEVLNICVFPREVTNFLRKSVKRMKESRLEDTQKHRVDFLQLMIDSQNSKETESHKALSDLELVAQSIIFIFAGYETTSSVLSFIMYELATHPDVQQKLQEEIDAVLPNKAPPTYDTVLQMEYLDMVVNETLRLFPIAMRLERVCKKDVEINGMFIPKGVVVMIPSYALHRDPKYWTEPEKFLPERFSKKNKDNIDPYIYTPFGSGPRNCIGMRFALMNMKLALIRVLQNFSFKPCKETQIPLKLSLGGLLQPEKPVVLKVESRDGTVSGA
SMILES,AC50,"activity, negative = inhibition"
N#CC(c1ccc(Cl)cc1)c1nc2ccccc2nc1C(F)(F)F (configuration not stated),,15.3% [at 2.29 µM] (inactive)
CCC(=O)Nc1ccccc1C(=O)OCC(=O)c1ccccc1,,-9.57% (inactive)
O=C(Nc1ccccc1)N1CC2(CCN(C(=O)c3cc(C(F)(F)F)cc(C(F)(F)F)c3)CC2)C1,,-17.6% (inactive)
COc1ccc(CC(=O)N2CCN(c3ccc(C4=NNC(=O)CC4C)cc3)CC2)cc1 (configuration not stated),,-9.27% [at 2.29 µM] (inactive)
CCn1c(C)c(/C=N/Nc2nc3ccccc3s2)c2ccccc21,8.91 µM (active),
O=C(NNC(=O)c1ccccc1-n1cccc1)c1ccc(Cl)c(Cl)c1,15.8 µM (active),
O=C(O)C1CCN(c2c([N+](=O)[O-])cc(C(F)(F)F)cc2[N+](=O)[O-])CC1,,4.13% (inactive)
CC(=O)Nc1ccc(NC(=O)CSc2nnc(-c3ccccc3)n2Cc2ccc3c(c2)OCO3)cc1,3.55 µM (active),
O=C(O)c1nn(-c2ccc(Cl)cc2)c2c1C(=O)c1ccccc1C2=O,,-4.55% [at 11.4 µM] (inactive)
O=C(O)CCC(=O)N1CCOc2ccc(Cl)cc21,,4.52% (inactive)
CN(C)CCCn1c2c3ccccc3ccc2c2oc(=O)c3ccccc3c21,,3.83% [at 11.4 µM] (inactive)
CN1CCN(/C=N/C2=C(C#N)C(c3ccccc3)C3=C(CC(C)(C)CC3=O)O2)CC1 (configuration not stated),,1.82% [at 2.29 µM] (inactive)
OCCN=C1CCCc2c1[nH]c1ccc(Br)cc21,,-11% (inactive)
CN(Cc1ccco1)c1cc(-c2ccc3c(c2)OCO3)ncn1,3.98 µM (active),
O=C(c1c[nH]c(=O)n(-c2ccccc2)c1=O)N1CCc2ccccc21,,-8.97% (inactive)
CC1CCN(CC(=O)N2c3ccccc3Sc3cc4ccccc4cc32)CC1,3.98 µM (active),
COc1cccc(Cn2c(=O)c(-c3cccs3)nc3cnc(N4CCN(C)CC4)nc32)c1,12.6 µM (active),
c1ccc(-c2nnn(CCN3CCCCC3)n2)cc1,,-9.98% [at 11.4 µM] (inactive)
CCOC(=O)C1CCCN(C(=O)CSCc2ccccc2)C1 (configuration not stated),25.1 µM (active),
CCC(C)(C(=O)NC1CCCC1)N(C(=O)c1ccccn1)c1ccccc1 (configuration not stated),5.01 µM (active),
COc1cccc(/C=N/NC(=O)c2c(-c3ccccc3)noc2C)c1,,-3.56% [at 2.29 µM] (inactive)
Cc1ccc(S(=O)(=O)/C(C#N)=C/c2c(N3CC(C)OC(C)C3)nc3ccccn3c2=O)cc1 (configuration not stated),1.41 µM (active),
Cc1cc(NC(=O)COC(=O)c2ccc(S(=O)(=O)N3CCCc4ccccc43)cc2)no1,0.891 µM (active),
COc1ccccc1CNC(=O)c1cc2c(C)nn(Cc3ccc(F)cc3)c2s1,2.82 µM (active),
O=C(NCCc1c[nH]c2ccccc12)[C@H]1C[C@@H]1[C@H](NP(=O)(c1ccccc1)c1ccccc1)c1ccccc1,1.58 µM (active),

SMILES,AC50,"activity, negative = inhibition"
O=C1CC(SC(=Nc2ccccc2)Nc2ccccc2)C(=O)N1c1cccc(Cl)c1 (configuration not stated),11.2 µM (active),
Cc1ccc(S(=O)(=O)N2CCOCC2)cc1NC(=O)COC(=O)CCC(=O)c1cccs1,11.2 µM (active),
O=C(NCc1ccco1)c1cc(C(=O)C2CCCCC2)c[nH]1,,-11.4% (inactive)
Nc1ccc(S(=O)(=O)Nc2cnc3ccccc3n2)cc1,,-8.37% [at 11.4 µM] (inactive)
Cc1cccc(-c2noc(-c3cc4ccccc4oc3=O)n2)c1,8.91 µM (active),
O=C(O)/C=C\[C@H](O)c1ccc(Cl)cc1,,2.09% (inactive)
COC(=O)c1cc(NC(=O)CC2NC3CCCCC3NC2=O)cc(C(=O)OC)c1 (configuration not stated),28.2 µM (active),
c1ccc(-c2nnc(SCc3nc4ccccc4[nH]3)n2Cc2ccco2)cc1,2 µM (active),
Cn1c(=O)c2cc(S(=O)(=O)NCCC(=O)NCc3ccccc3Cl)ccc2n(C)c1=O,14.1 µM (active),
N[C@@H](Cn1cc(F)c(=O)[nH]c1=O)C(=O)O,,-26.2% (inactive)
COc1ccc(Cc2nnc(NC(=O)c3ccco3)s2)cc1,,13.7% (inactive)
CCN(CC)CCOC(=O)c1c(C)n(C)c2ccc(OC)cc12,,-23.9% (inactive)
CN(Cc1ccco1)c1ncnc2ccc(-c3cccc(NS(C)(=O)=O)c3)cc12,5.01 µM (active),
C[N+]1(CCC[N+]2(C)C[C@H]3[C@H](C2)[C@H]2C=C[C@@H]3CC2)CCOCC1 (some centres not stated),,31.7% [at 11.4 µM] (inactive)
CCCC[C@@H]1C[C@H]1C(NC(=O)c1ccccc1)c1ccccc1 (some centres not stated),12.6 µM (active),
COc1ccccc1C(=O)Nc1cc2c(ccc3ccccc32)oc1=O,,-6.45% (inactive)
CCC(C)[C@H](NC(=O)NC1CCN(Cc2ccccc2)CC1)C(=O)OC (some centres not stated),,6.5% (inactive)
Cc1noc(C)c1C(=O)N1CCC[C@@]2(CCN(C(=O)Nc3ccccc3)C2)C1,15.8 µM (active),
CC1(C)CCC(C)(C)c2cc(C(=O)Nc3ccc(C(=O)O)cc3)ccc21,,-26.2% (inactive)
CCc1ccc(C(=O)COC(=O)C(Cc2ccccc2)NC(=O)C2CCC(C)CC2)cc1 (configuration not stated),3.55 µM (active),
O=C(c1cc(C(F)(F)F)cc(C(F)(F)F)c1)N1CCC[C@@]2(CCN(c3ccccn3)C2)C1,3.98 µM (active),
COc1ccc(NC(=O)COC(=O)Cn2c(C)nc3ccccc32)cc1OC,,8.93% [at 2.29 µM] (inactive)
Oc1ccc(Cl)cc1C=Nc1cnc2ccccc2c1,,-12.5% [at 11.4 µM] (inactive)
CC(C)(C)NC(=O)CN(Cc1cccs1)C(=O)CCC(=O)Nc1nccs1,4.47 µM (active),
O=C1c2cccc3c(Nc4ccccc4Cl)c([N+](=O)[O-])cc(c23)C(=O)N1CCO,14.1 µM (active),

SMILES,AC50,"activity, negative = inhibition"
CCCCCCCOC1(c2ccccc2)OC(=O)c2ccccc21 (configuration not stated),,-21.5% (inactive)
Cc1ccc(-n2ncc3c(=O)n(CC(=O)NCC4CCCO4)cnc32)cc1 (configuration not stated),,-21.5% (inactive)
Cc1cnc(CNc2ncncc2-c2c(C)noc2C)cn1,12.6 µM (active),
Cc1c(Nc2cc(N3CCCC(C)C3)c3nonc3c2[N+](=O)[O-])c(=O)n(-c2ccccc2)n1C (configuration not stated),,-11.2% (inactive)
COC(=O)N1CCC2(CC1)CN(C(=O)Nc1ccccc1)C2,,-1.42% (inactive)
Cn1cccc1C(=O)N1CCC2(CC1)CN(c1ccncc1)C2,,-15.8% (inactive)
Cc1cccc(C(=O)NC2CCN(C(=S)NCc3ccco3)CC2)c1,5.62 µM (active),
N#Cc1ccc(CN2CCC3(CC2)CCN(C(=O)c2cc(C(F)(F)F)cc(C(F)(F)F)c2)CC3)cc1,,-6.44% (inactive)
Cc1c(S(=O)(=O)O)ccc(N=Nc2c(O)c(C(=O)O)cc3ccccc23)c1Cl,,1.31% [at 11.4 µM] (inactive)
Cc1nc(SCC(=O)c2ccc(F)cc2)c([N+](=O)[O-])[nH]1,,5.95% [at 2.29 µM] (inactive)
CC(O)(CS(=O)(=O)Cc1ccccc1Cl)C(=O)Nc1cccc(C(F)(F)F)c1 (configuration not stated),2.51 µM (active),
CC1=C(C(=O)OCc2ccccc2)C(c2cccnc2)c2c(n(C)c(=O)n(C)c2=O)N1 (configuration not stated),11.2 µM (active),
O=S(=O)(c1ccccc1)N1CCC2(CCCN(Cc3ccncc3)C2)CC1,3.98 µM (active),
CCCCCCC/C=C\CCCCCCCCC(=O)O,,-7.01% (inactive)
CCOC(=O)COc1c(OC)cc(Cl)cc1C1Nc2ccccc2C(=O)N1c1ccc(F)cc1 (configuration not stated),,1.4% (inactive)
CCC(C#CCN1CCCCC1)(CC)OCCC#N,,-12.9% (inactive)
O=C1C[C@@H](O)[C@@H](O)[C@H]2[C@@H]3C(=O)N(C[C@@H]4CCCO4)C(=O)[C@@H]3CC[C@H]12,,9.5% [at 11.4 µM] (inactive) and -5.79% [at 11.4 µM] (inactive)
O=C1C2CCCN2c2ccc(S(=O)(=O)N3CCOCC3)cc2N1Cc1cccc(C(F)(F)F)c1 (configuration not stated),15.8 µM (active),
CCN(CC)C(=O)COc1ccc(S(=O)(=O)N2CCOCC2)cc1,,-4.69% [at 11.4 µM] (inactive)
CN(C)c1ncnc2ccc(-c3cccc(C#N)c3)cc12,12.6 µM (active),
Cc1ccc(C(C)C)n1C(=O)OC(C)(C)C,,-18.1% [at 11.4 µM] (inactive)
O=C(CCn1nc(-c2ccc(Cl)cc2)c2ccccc2c1=O)NCCN1CCOCC1,7.08 µM (active),
COc1ccc(CCN(C)Cc2ccc(OCc3ccccc3)c(OC)c2)cc1OC,0.631 µM (active),
CN(C)c1ncc2nc(-c3ccccc3)c(=O)n(C)c2n1,,-29.7% (inactive)
O=C(CS(=O)c1cccc(Cl)c1)Nc1ccccc1Cl (configuration not stated),14.1 µM (active),

SMILES,AC50,"activity, negative = inhibition"
Cc1csc(NC(=O)Cc2c[nH]c3ccccc23)n1,35.5 µM (active),
Cc1cc(C)nc(Nc2n[nH]c(COc3ccc4ccccc4c3)n2)n1,5.01 µM (active),
CN1CCCC[C@@H]1CCN1CCCCC1,,-2.94% [at 11.4 µM] (inactive)
Cc1ccccc1OCCNC(=O)c1ccccc1Sc1ccccc1C#N,14.1 µM (active),
CN1CCC2(CC1)CCN(C(=O)c1cc(C(F)(F)F)cc(C(F)(F)F)c1)CC2,,-4.42% (inactive)
Cn1c(OCc2ccc3c(c2)OCO3)nc2c1c(=O)n(Cc1ccc(Cl)c(Cl)c1)c(=O)n2C,3.55 µM (active),
O=C(O)NCC1CCCCC1 (tested in a mixture with another compound),,-26.5% [at 11.4 µM] (inactive)
CCCCNC(=O)CCC(=O)Nc1ccc2nc(N3CCOCC3)cc(C)c2c1,5.01 µM (active),
CN(C)S(=O)(=O)Oc1ccc(Cl)cc1C(=O)Nc1cccc(C(F)(F)F)c1,12.6 µM (active),
CS(=O)(=O)Nc1cccc(-c2nc(Nc3ccncc3)c3ccccc3n2)c1,3.98 µM (active),
COc1cc(CN2CCN(C(=O)CC(C)C)CC2)cc(OC)c1OC,inactive,
C/C(=N\OC(=O)NC1CCCCC1)c1sc(-c2ccccc2)nc1C,15.8 µM (active),
CC1(C)O[C@H]2[C@@H](O1)[C@@H](On1nnc3ccc(Cl)cc31)O[C@@H]2[C@@H]1COC(C)(C)O1,,-24.7% [at 11.4 µM] (inactive)
COc1ccccc1NC(=O)Cn1cncc1-c1ccc([N+](=O)[O-])cc1,14.1 µM (active),
O=c1c2ccccc2nnn1CSc1ccc2c(c1)OCCO2,,-16.6% (inactive)
N#C/C(=C/N1CCOCC1)c1ccccc1,,2.4% (inactive)
CN1CCCN(C)C1c1cc([N+](=O)[O-])ccc1O,,-5.36% [at 11.4 µM] (inactive)
C[N+]1(NCC[N@@+]2(C)CCc3ccccc3C2)CCCCC1,,0.246% [at 11.4 µM] (inactive)
Cc1ncsc1C(=O)N1N=C2/C(=C/c3ccccc3)CCCC2C1c1ccccc1 (configuration not stated),5.01 µM (active),
CCS(=O)(=O)N1CCCC(C(=O)NCCCOC(C)C)C1 (configuration not stated),,-3.86% (inactive)
O=C(OC(C(=O)NC1CCCC1)c1ccncc1)C1=Cc2ccccc2OC1 (configuration not stated),3.98 µM (active),
COC(=O)CSc1ncc(OC)c(OC)n1,,-5.02% (inactive)
